Counter-ions that a name gives are not always drawn.
System: E18 rat cortical neuron-glia co-culture
Assay: myelination (MBP fiber length per Olig2+ nucleus), % of 1 µM DAPT response (DMSO = 0) (% of DAPT); higher = more myelination, active = 50 or more
Details: 5 µM; treatment time: 8 days (DIV5-DIV13)
In short: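 Myelination, expressed as continuous straight MBP fiber length per Olig2+ nucleus, was normalised to 0.1 % DMSO as 0 and a 1 µM positive control as 100. The cultures were primary E18 rat cortical co-cultures dissociated with papain and plated at 20,000 cells/well on poly-d-lysine/laminin-coated 96-well plates. They received library compounds at 1 or 5 µM in myelination medium between DIV5 and DIV13. Analysis covered four 10X fields per well in duplicate wells after 4 % paraformaldehyde fixation and immunostaining for MBP and Olig2 with DAPI.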

With `CCCCC(=O)O[C@H]1CC[C@H]2[C@@H]3CCc4cc(O)ccc4[C@H]3CC[C@]12C` [Estradiol valerate] as the molecule, how does the myelination read?
Its myelination is 11.9 (inactive).

Which myelination does the source give for `CN(C)CCC=C1c2ccccc2COc2ccccc21` [Doxepin] here?
The myelination was -4.42 (inactive).

With `NC(=O)c1cccnc1` [Niacinamide] as the molecule, how does the myelination read?
The myelination was -4.86 (inactive).

Which myelination does the source give for `COc1cc(C[C@@H](CO)[C@H](CO)Cc2ccc(O)c(OC)c2)ccc1O` [Secoisolariciresinol] here?
Its myelination is -8.85 (inactive).

With `CCCc1c(OCCCCc2nnn[nH]2)ccc(C(C)=O)c1O` as the molecule, how does the myelination read?
The myelination was 1.2 (inactive).

How did the myelination turn out when `O=C(c1ccc(F)cc1)C1CCN(CCn2c(=S)[nH]c3ccccc3c2=O)CC1` [Altanserin] was run?
Its myelination is -16.1 (inactive).

For `Nc1ccc2cn[nH]c2c1` [6-Aminoindazole], which myelination is on record?
Its myelination is -11.1 (inactive).

With `C[C@@H]1C[C@H]2[C@@H]3CCC4=CC(=O)C=C[C@]4(C)[C@@]3(F)[C@@H](O)C[C@]2(C)[C@H]1C(=O)CO` [Desoximetasone] as the molecule, how does the myelination read?
Its myelination is -8.43 (inactive).

Which myelination does the source give for `O=C1CC2(CCCC2)CC(=O)N1CCNCC1COc2ccccc2O1` (centres undefined) [Binospirone] here?
The myelination was -17.9 (inactive).

For `N[C@@H]1CONC1=O` [Cycloserine], which myelination is on record?
Its myelination is -32.4 (inactive).

With `CCOc1ccc2ccccc2c1C(=O)N[C@@H]1C(=O)N2[C@@H]1SC(C)(C)[C@@H]2C(=O)O` [Nafcillin] as the molecule, how does the myelination read?
Its myelination is -9.33 (inactive).

`N#Cc1ccc(C(c2ccc(C#N)cc2)n2cncn2)cc1` [letrozole] was tested. Which myelination did it give?
Its myelination is 2.49 (inactive).

For `CCCCN1CCCCC1C(=O)Nc1c(C)cccc1C` (centres undefined) [Bupivacaine], which myelination is on record?
The myelination was -16.6 (inactive).

Which myelination does the source give for `CC(C)[N+](C)(CCOC(=O)C1c2ccccc2Oc2ccccc21)C(C)C` [Propantheline] here?
The myelination was 3.32 (inactive).

For `CN1CCC(=C2c3ccccc3CCc3sccc32)CC1` [Pizotyline], which myelination is on record?
The myelination was -22 (inactive).

For `Clc1cccc(Cl)c1NC1=NCCN1` [Clonidine hydrochloride], which myelination is on record?
The myelination was -5.88 (inactive).

How did the myelination turn out when `Nc1nc(N)c2nc(-c3ccccc3)c(N)nc2n1` [Triamterene] was run?
The myelination was 461 (active).

With `Cn1ccnc1S` [Methimazole] as the molecule, how does the myelination read?
The myelination was -15.9 (inactive).

`O=C(CCCN1CCC(O)(c2ccc(Cl)cc2)CC1)c1ccc(F)cc1` [Haloperidol] was tested. Which myelination did it give?
The myelination was -13.9 (inactive).

How did the myelination turn out when `CN(C)CCCN1c2ccccc2CCc2ccc(Cl)cc21` [Clomipramine] was run?
Its myelination is -23 (inactive).

How did the myelination turn out when `COC(=O)CCc1ccc(OCC(O)CNC(C)C)cc1` (centres undefined) [Esmolol] was run?
The myelination was -0.768 (inactive).

`COc1ccc(CN2CCN(C(c3ccc(F)cc3)c3ccc(F)cc3)CC2)c(OC)c1OC` [Lomerizine] was tested. Which myelination did it give?
Its myelination is -23.5 (inactive).

For `CC(C)(C#N)c1cc(Cn2cncn2)cc(C(C)(C)C#N)c1` [Anastrozole], which myelination is on record?
Its myelination is -11.9 (inactive).

For `CC(=O)NS(=O)(=O)c1ccc(N)cc1` [Sulfacetamide], which myelination is on record?
Its myelination is 1.76 (inactive).

Which myelination does the source give for `CC(C)NCC(O)c1ccc(O)c(O)c1` (centres undefined) [Isoproterenol] here?
Its myelination is 10.5 (inactive).

How did the myelination turn out when `CC(C)[N+]1(C)[C@@H]2CC[C@H]1C[C@@H](OC(=O)C(CO)c1ccccc1)C2` (some centres undefined) [Ipratropium] was run?
The myelination was 32.8 (inactive).

With `C[C@@H](c1ncncc1F)[C@](O)(Cn1cncn1)c1ccc(F)cc1F` [Voriconazole] as the molecule, how does the myelination read?
The myelination was -29.3 (inactive).

Which myelination does the source give for `c1ccc(-c2ccc(C(c3ccccc3)n3ccnc3)cc2)cc1` (centres undefined) [Bifonazole] here?
The myelination was -26.8 (inactive).

Which myelination does the source give for `COc1ccc([C@@H]2Sc3ccccc3N(CCN(C)C)C(=O)[C@@H]2OC(C)=O)cc1` [Diltiazem] here?
Its myelination is -20.8 (inactive).

For `CC1(C)S[C@@H]2[C@H](/N=C/N3CCCCCC3)C(=O)N2[C@H]1C(=O)O` [Amdinocillin], which myelination is on record?
The myelination was -5.42 (inactive).

For `CC(C)NCC(O)c1ccc(NS(C)(=O)=O)cc1` (centres undefined) [Sotalol], which myelination is on record?
Its myelination is -60.5 (inactive).

For `CC1(C)S[C@@H]2[C@H](NC(=O)COc3ccccc3)C(=O)N2[C@H]1C(=O)O` [Penicillin V], which myelination is on record?
The myelination was -3.83 (inactive).

Which myelination does the source give for `CC(C)NCC(O)COc1cccc2ccccc12` (centres undefined) [Propranolol] here?
The myelination was 1.55 (inactive).

`CC(=O)O[C@@]12CO[C@@H]1C[C@H](O)[C@@]1(C)C(=O)[C@H](O)C3=C(C)[C@@H](OC(=O)[C@H](O)[C@@H](NC(=O)OC(C)(C)C)c4ccccc4)C[C@@](O)([C@@H](OC(=O)c4ccccc4)[C@H]21)C3(C)C` [Docetaxel] was tested. Which myelination did it give?
Its myelination is 257 (active).

With `CC(=O)S[C@@H]1CC2=CC(=O)CC[C@]2(C)[C@H]2CC[C@@]3(C)[C@@H](CC[C@@]34CCC(=O)O4)[C@H]12` [Spironolactone] as the molecule, how does the myelination read?
The myelination was 6.33 (inactive).

For `CC(C)(C)NC[C@H](O)COc1nsnc1N1CCOCC1` [Timolol], which myelination is on record?
The myelination was -1.56 (inactive).

With `COc1ccc(C(=O)NCc2ccc(OCCN(C)C)cc2)cc1OC` [Itopride] as the molecule, how does the myelination read?
Its myelination is -10.7 (inactive).

With `Nc1nnc(-c2cccc(Cl)c2Cl)c(N)n1` [Lamotrigine] as the molecule, how does the myelination read?
Its myelination is -15.5 (inactive).

With `CC(C)/N=c1\cc2n(-c3ccc(Cl)cc3)c3ccccc3nc-2cc1Nc1ccc(Cl)cc1` [Clofazimine] as the molecule, how does the myelination read?
The myelination was -8.06 (inactive).

Source: the supplement of paper PMC4840960
